3CLpro inhibitor = SARS-CoV 3CLpro protease inhibition; recombinant SARS-CoV 3CLpro, quenched FRET peptide cleavage; inhibition, % at 6 µM; 290,000 tested, 0.14% active; AID 1706; in the data active means inhibition above about 12%
VHR inh abs = blocks human VHR1 dual specificity phosphatase. recombinant VHR phosphatase, pNPP absorbance. inhibition, % at 13.3 µM. 290,000 tested, 0.52% active; in the data active means inhibition above about 50%
Target sequence (P51452 whole entry, looked up): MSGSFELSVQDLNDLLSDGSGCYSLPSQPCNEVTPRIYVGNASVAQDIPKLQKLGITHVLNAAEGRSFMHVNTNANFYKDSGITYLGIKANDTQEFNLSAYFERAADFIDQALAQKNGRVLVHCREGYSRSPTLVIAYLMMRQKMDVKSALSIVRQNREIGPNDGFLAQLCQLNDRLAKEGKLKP
BJeLR lethal = kills HRASV12-expressing BJeLR cells; BJeLR (HRASV12) viability, CellTiter-Glo ATP luminescence, 48 h; inhibition, % (test concentration not listed); 300,000 tested, 0.17% active; in the data active means inhibition above about 50%; inconclusive means no clear call, values can overlap the other calls
MazF activator = MazEF (E. coli) toxin RNase activation; FAM/BHQ RNA-DNA oligo cleavage fluorescence, 5 h; activation, % at 20 µM; P0AE70; 350,000 tested, 0.32% active; in the data active means activation above about 50%
Target sequence (P0AE70 whole entry, looked up): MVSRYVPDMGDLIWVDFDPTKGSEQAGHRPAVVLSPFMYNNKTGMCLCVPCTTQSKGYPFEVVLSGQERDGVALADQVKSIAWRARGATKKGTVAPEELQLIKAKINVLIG
PfHsp40 rescue = compounds rescuing yeast from Plasmodium falciparum HSP40 toxicity | S. cerevisiae expressing PfHsp40, growth rescue, ATP luminescence | growth rescue, % at 12.5 µM | 340,000 tested, 0.68% active | AID 504582; in the data active means growth rescue above about 28%, passing the limit was not always enough; inconclusive means no clear call, values can overlap the other calls;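 further: yeast W303a lacking pdr1 and pdr3 grown in galactose medium; growth measured after three days at 30 °C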
Vc quorum ag = quorum light induction in luxS cqsA deficient V. cholerae; V. cholerae BH1578 lux reporter, luminescence, 6 h; activation, % at 18.7 µM; 350,000 tested, 0.16% active; AID 588436; in the data active means activation mostly above about 9.7%, no sharp cut-off; inconclusive means no clear call, values can overlap the other calls; inactive means mostly below about 3.7%
* hit, by the source's call; i = inactive; ? = inconclusive; · = no result shown; + = active, no number. A selection: hits, their analogues and other compounds. The true share with any hit is near 1.7%.

SMILES	3CLpro inhibitor	VHR inh abs	BJeLR lethal	MazF activator	PfHsp40 rescue	Vc quorum ag
N#CC(c1ccc(Cl)cc1)c1nc2ccccc2nc1C(F)(F)F (configuration not stated)	3.7	3.6	8.6	-13.5	53.2*	i
C[C@@H]1CCCCO[C@H](CN(C)S(=O)(=O)c2cn(C)cn2)[C@@H](C)CN([C@H](C)CO)C(=O)c2cc(NC(=O)c3ccncc3)ccc2O1	·	·	·	0.6	·	-1.0
Cc1cc(NC(c2ccc(Cl)cc2)c2ccc3cccnc3c2O)no1 (configuration not stated)	9.1	16.1	-5.8	12.9	44.0*	i
CCc1nc2ccc(C(=O)NCCc3c[nH]c4ccccc34)cn2c1N(C=O)CCC(C)C	·	·	·	·	·	-0.3
O=C(Nc1cccc2c1CCCC2)c1ccccc1Br	-4.0	51.5*	0.6	19.6	0.5	i
Clc1cccc(CN2CCSCC2)c1Cl	2.9	8.8	3.2	1.4	-1.4	-0.2
O=c1c2ccccc2nc(-c2ccc(-c3ccccc3)cc2)n1-c1ccncc1	0.6	-0.1	5.3	1.4	340.6*	-5.9
CCCCn1c(N)c(Sc2ccccc2[N+](=O)[O-])c(=O)[nH]c1=O	-7.1	51.1*	-1.7	0.6	-0.1	-3.8
COc1ccc(CCCC(=O)NCCc2ccccc2)c(C)c1	5.2	3.5	5.8	1.3	40.1*	1.0
CCOC(=O)C(=O)Cc1cccnn1	·	·	·	1.0	-0.7	i
CC(C)OC(=O)c1nn2c(C(F)(F)F)cc(-c3ccc(Br)o3)nc2c1Br	-4.5	-14.1	10.2	350.7*	0.0	i
NC(=O)NC[C@@H]1CC[C@@H](Cc2ccc(-c3ccccc3)cc2)O1	·	·	·	3.8	0.5	i
CC[C@]1(C(=O)OC)[C@H]2C(=O)N(C)C(=O)[C@H]2[C@H]2CN(C)C(=NC)N21	·	·	·	3.6	-0.2	-1.0
Cc1ccc(OC(C)C(=O)Nc2ccccc2C(=O)N2CCOCC2)cc1 (configuration not stated)	4.0	22.6	-1.6	-4.9	-1.2	7.7
COCCNC(=O)C1(C)Cc2c(-c3ccc(N(C)C)cc3)ccnc2O1 (configuration not stated)	·	·	·	·	·	-0.8
O=C1Nc2ccccc2C1(c1ccccc1)c1ccccc1	4.4	16.6	-0.6	0.6	0.4	i
CC(=O)Nc1ccc(NC(=O)C(C)OC(=O)c2ccc(OCc3c(C)noc3C)cc2)cc1 (configuration not stated)	1.9	-6.4	-6.2	-0.7	0.5	1.5
COc1cccc(NC(=O)CC(=O)c2ccccc2)c1	1.9	-17.8	2.0	5.4	0.4	i
Cc1csc(NC(=O)C(C)Oc2ccc(Cl)cc2C)n1 (configuration not stated)	·	·	·	-1.7	60.4*	i
CCCc1cc(C(N)=O)c(NC(=O)c2cc(C)on2)s1	-0.8	14.5	-3.9	5.9	178.4*	i
Cc1ccccc1OCc1nnc(SCC(=O)Nc2ccc3c(c2)oc2ccccc23)n1C	-1.2	-8.7	4.2	-28.5	-1.3	i
Cc1cc(Nc2cccc(Cl)c2)nc(-c2ccccc2O)n1	5.9	·	-9.4	16.1	1.0	i
COc1cccc(NC(=O)CN2CCN(CC(=O)Nc3ccc(F)cc3)CC2)c1	3.6	-11.0	3.0	-5.5	1.2	i
Cc1ccc(OCc2nc(-c3ccccn3)no2)cc1	1.3	-2.5	0.8	-3.7	1.1	i
O=C(NCc1ccc2c(c1)OCO2)C(=O)NCC1CCCO1 (configuration not stated)	-0.6	8.2	0.3	-0.4	0.7	i
SMILES	3CLpro inhibitor	VHR inh abs	BJeLR lethal	MazF activator	PfHsp40 rescue	Vc quorum ag
O=C1OC(c2ccccc2)=NC12CC2c1ccc(Cl)cc1 (configuration not stated)	-2.1	1.7	0.3	-10.1	255.5*	-0.7
COc1ccc(-c2cc(C(=O)N3CCN(c4ccccc4F)CC3)c3ccccc3n2)c(OC)c1	0.5	33.1	-15.1	-8.9	376.4*	-0.6
Cc1ccc(O)c(C2=NNC(c3ccc(Cl)cc3)C2)c1 (configuration not stated)	3.7	-4.9	2.8	-23.9	?	i
O=C(NNc1nc2cc3c(cc2s1)OCO3)c1cccc(F)c1	6.5	0.2	6.4	3.2	39.9*	-0.3
CCc1nnc(NC(=O)c2cccc(S(=O)(=O)N3CCc4ccccc43)c2)s1	0.9	24.4	-6.9	3.8	0.6	-0.5
C=CCN1CCc2c(cc(O)c(O)c2Cl)C(c2ccccc2)C1 (configuration not stated)	·	-8.9	-15.5	3.4	46.4*	-0.2
c1ccc(Cn2ccc(-c3cnc(-c4ccccc4)s3)n2)cc1	1.6	15.8	-1.8	3.0	69.4*	i
CC(=O)NC(=S)NNC(=O)C(c1ccccc1)c1ccccc1	3.4	14.4	14.2	3.3	62.4*	0.0
Cc1ccc(NC(=S)Nc2ccc(F)cc2)c(C)c1	5.5	33.4	-3.1	-0.4	-0.4	-0.3
Cc1cc2nc3c(=O)[nH]c(=S)[nH]c3nc2cc1NC(=O)C(F)(F)F	-6.4	6.0	-1.5	+	2.9	-0.3
O=c1[nH]c(=S)[nH]c2nc(-c3ccccc3)cnc12	·	·	8.1	-1.0	-1.0	-0.9
CC(Oc1ccc(Cl)cc1Cl)C(=O)Nc1ncccn1 (configuration not stated)	-3.9	19.4	-0.1	4.3	0.0	·
CC1CN(C(=O)c2cc3cc(F)ccc3[nH]2)CC(C)O1 (configuration not stated)	0.3	53.0*	-1.0	1.0	-0.9	i
COc1ccc(NC(=O)CN2C(=O)NC(CC(C)C)C2=O)cc1S(=O)(=O)N1CCOCC1 (configuration not stated)	·	·	·	2.2	-0.6	-2.5
C[C@@H]1CC[C@H]2[C@@H](C)C(=O)O[C@@H]3O[C@@]4(C)CC[C@@H]1[C@]32OO4	-2.2	16.5	-1.8	3.9	103.9*	-0.4
COc1ccc2cnn(-c3ccccc3C)c(=O)c2c1OC	0.8	-9.6	-1.9	7.0	136.0*	0.6
COc1ccc(C#Cc2ccc(C3=CC(=O)CC(C)(C)C3=O)cc2)cc1	·	·	·	0.6	·	i
CC(C)C(C(=O)O)N1C(=O)/C(=C/C=C/c2ccco2)SC1=S (configuration not stated)	-3.5	51.5*	0.1	-29.8	1.4	i
COc1ccc(C(=O)OCc2cc(C)ccc2C)cc1S(=O)(=O)N1CCCC1	·	·	·	3.4	8.2	i
COc1cccc(-n2c(N)cc(=O)nc2SCC(=O)N2CCN(c3ccccc3)CC2)c1	-5.6	14.5	-22.5	-2.1	-0.2	-1.7
Cc1ccccc1Oc1nc(-c2ccccn2)nc2ccccc12	2.4	-15.2	11.8	-0.3	244.6*	-0.6
NS(=O)(=O)c1ccc(N/C=C\C(=O)c2ccc(F)cc2)cc1	-2.1	33.7	-21.9	5.1	0.6	1.7
NNS(=O)(=O)c1ccc2c(c1)Cc1cc(S(=O)(=O)NN)ccc1-2	-0.2	44.8	6.6	154.2*	-0.3	-0.5
COc1cc([C@@H]2c3cc4c(cc3[C@@H](NC3CCN(Cc5ccccc5)CC3)[C@H]3COC(=O)[C@H]23)OCO4)cc(OC)c1O	·	18.7	86.2*	·	·	·
CCCCOc1ccc(-c2csc(N)n2)cc1[N+](=O)[O-]	4.3	1.9	-2.8	-0.7	140.9*	-0.2
Cc1ccc(NC(=O)CCSc2nnc(-c3ccco3)o2)cc1	-6.3	-1.0	-20.4	-7.9	-0.1	i
CCCCCCCn1c(NC(=O)CC)nc2ccccc21	3.4	9.3	-4.5	8.5	93.1*	-1.0

From PubChem BioAssay
